# Test results as given in paper PMC4336329 (PLoS ONE, 2015).
# In all, about 310,000 compounds went through this assay and about 14,000 (4.5%) showed an effect of 50% or more. The effect is printed as a negative number. The entries come from a sample that favours strong results as a whole.
# Target: human ether-à-go-go-related gene (hERG) potassium channel (human, UniProt Q12809)
# Experiment: primary screen, population patch clamp on CHO cells stably expressing hERG; higher = less effect of the substance
# 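Note: peak tail current of the secondary pulse compared with the same well before compound.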
# Sequence of human ether-à-go-go-related gene (hERG) potassium channel (Q12809 whole entry, looked up): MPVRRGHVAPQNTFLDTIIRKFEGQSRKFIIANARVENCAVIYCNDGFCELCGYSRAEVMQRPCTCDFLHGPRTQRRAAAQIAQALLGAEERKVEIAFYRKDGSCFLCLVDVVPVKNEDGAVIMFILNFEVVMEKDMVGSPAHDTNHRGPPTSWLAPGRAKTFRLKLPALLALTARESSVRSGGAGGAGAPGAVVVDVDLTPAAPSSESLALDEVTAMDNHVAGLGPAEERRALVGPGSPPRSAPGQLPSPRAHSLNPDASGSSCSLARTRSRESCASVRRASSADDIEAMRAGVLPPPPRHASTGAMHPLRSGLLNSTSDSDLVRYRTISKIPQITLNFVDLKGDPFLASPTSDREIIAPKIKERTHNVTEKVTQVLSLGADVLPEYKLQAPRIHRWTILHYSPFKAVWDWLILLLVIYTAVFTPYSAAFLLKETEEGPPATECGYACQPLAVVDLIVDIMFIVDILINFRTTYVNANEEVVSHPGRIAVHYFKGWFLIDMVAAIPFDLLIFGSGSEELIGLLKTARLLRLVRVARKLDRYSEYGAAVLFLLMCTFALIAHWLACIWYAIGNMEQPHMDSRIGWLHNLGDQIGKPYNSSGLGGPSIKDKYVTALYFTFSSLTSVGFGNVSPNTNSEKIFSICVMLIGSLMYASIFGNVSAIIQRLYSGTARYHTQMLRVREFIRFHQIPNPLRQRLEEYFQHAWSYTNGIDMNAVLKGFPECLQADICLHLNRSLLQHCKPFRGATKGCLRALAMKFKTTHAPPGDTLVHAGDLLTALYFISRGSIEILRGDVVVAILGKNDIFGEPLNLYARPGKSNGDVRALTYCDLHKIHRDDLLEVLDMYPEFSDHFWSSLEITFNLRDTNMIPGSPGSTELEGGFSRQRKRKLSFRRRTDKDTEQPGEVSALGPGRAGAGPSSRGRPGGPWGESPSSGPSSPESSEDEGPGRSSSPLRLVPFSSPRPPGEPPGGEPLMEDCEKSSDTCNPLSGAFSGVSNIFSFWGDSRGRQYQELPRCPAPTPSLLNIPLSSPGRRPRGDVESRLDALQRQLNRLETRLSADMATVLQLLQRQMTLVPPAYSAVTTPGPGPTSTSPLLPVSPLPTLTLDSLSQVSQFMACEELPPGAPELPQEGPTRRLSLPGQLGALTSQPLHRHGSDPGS
row,Structure (SMILES),"hERG current change (%, negative = inhibition) at 10uM [%]"
1,Cc1nc(Nc2ccccc2)sc1-c1ccccc1,1.73
2,COc1ccccc1-c1noc(-c2ccccc2C(=O)Nc2ccccc2)n1,13.9
3,O=C(COc1ccc(Br)cc1)N1CCN(c2ccc([N+](=O)[O-])c(N3CCCCC3)c2)CC1,-14.1
4,Cc1cc(Cl)cc(C)c1OCCNCc1ccccc1.O=C(O)C(=O)O,-3.66
5,CC1(C)CC2(CCO1)OC(=O)CC2C(=O)Nc1cccc2ccccc12 (stereo not shown),12
6,CCOc1ccc(C(=O)NCC(C)NC(=O)c2ccc(OCC)cc2)cc1 (stereo not shown),24.5
7,COc1ccc(-c2cnnc(N/N=C/C(C)=C/c3ccccc3)n2)cc1,-9.57
8,CCOc1ccccc1N1CC(C(=O)N(C)Cc2cccnc2)CC1=O (stereo not shown),15
9,Cc1ccc(C)c(C(=O)CCC(=O)Nc2cccnc2)c1,7.26
10,Cc1cc(C)n2nc(SCC(=O)Nc3ccccc3C)nc2n1,1.88
11,CC(=O)c1cccc(N(C(=O)c2csnn2)C(C(=O)NC2CCCC2)c2ccccc2)c1 (stereo not shown),-18.5
12,N#CCSc1nnc(C2CCCCC2)n1-c1ccccc1,4.45
13,Cc1cc(OCC(=O)N[C@H](C(=O)O)c2ccccc2)c2c3c(c(=O)oc2c1)CCC3,12.1
14,COc1ccc(Br)cc1/C=N/NC(=O)CN1CCN(Cc2ccccc2)CC1,-33.1
15,COc1ccc2c(c1)C1C=CCC1C(c1cc3c(cc1Br)OCO3)N2 (stereo not shown),1.4
16,CSc1ccc(CN(C)CCc2ccccn2)cc1.O=C(O)C(=O)O,-64.4
17,CCOc1ccc(C(C(=O)NC2CCCC2)N(CCCO)C(=O)c2ccc(-c3ccccc3)[nH]2)cc1 (stereo not shown),-61.6
18,CCCc1nnc(SCC(=O)O)n1/N=C/c1ccc2c(c1)OCO2,-7.5
19,CC(C)CCN1CCN(CCCc2ccccc2)CC1CCO (stereo not shown),-46.6
20,CCCCN(C)C(=O)C1CCN(Cc2ccccn2)CC1.O=C(O)C(=O)O,-4.27
21,Cc1ccc2nc3c(cc(C(=O)NCCc4ccccc4)c(=N)n3CCCN3CCOCC3)c(=O)n2c1,-80.6
22,O=C(COC(=O)CCC(=O)c1ccc(F)cc1)Nc1ccc2[nH]c(=O)[nH]c2c1,-3.65

row,Structure (SMILES),"hERG current change (%, negative = inhibition) at 10uM [%]"
1,Cc1ccc(S(=O)(=O)Nc2ccc3c(c2)nc(CCN2CCOCC2)n3C)cc1,-17.2
2,O=C(CCC(=O)c1ccc(F)cc1)Nc1ccccc1Cl,1.71
3,Cc1cc(Nc2n[nH]c(N)c2C#N)ccc1F,-70.2
4,C=CCN=C1N[C@@H](c2ccccc2)C(C(=O)OC)=C(C)N1CCOC,-13
5,CCOc1ccc(OCCN(C)Cc2ccccc2)cc1.O=C(O)C(=O)O,-45.8
6,Cc1ccc2c(c1)N(C(=O)CCC(=O)NCc1cccc(F)c1)CCO2,-5.21
7,COc1ccccc1NC(=S)NC(=O)C(C)C,-21.8
8,COc1ccc(CCNC(=O)c2cc3c(=O)n4ccccc4nc3n(C3CCCCC3)c2=N)cc1,-81.3
9,CC(C)C(=O)Nc1c(-c2ccc(Cl)cc2)c(=O)c2ccccc2n1C,20.9
10,CCn1cc(C(=O)NCc2ccc3c(c2)OCO3)c(=O)c2cc(F)c(N3CCN(C(=O)c4ccco4)CC3)cc21,-1.93
11,CCN(CC(=O)NC(C)(C)C)C(=O)c1ccc(Br)cc1,2.64
12,COc1nc(-c2ccccc2)ccc1-c1noc(C)n1,-5.52
13,COc1cccc(C(=O)NCC(c2ccco2)N2CCc3ccccc3C2)c1 (stereo not shown),-17
14,CCOC(=O)c1sc2nc(CC(=O)OC)nc(NCCN(CC)CC)c2c1C,-62.7
15,CCN(CC)CCOC(=O)c1cccc(Br)c1.Cl,-40.6
16,O=C(/C=C/c1ccc([N+](=O)[O-])cc1)N1CCN(S(=O)(=O)c2cccs2)CC1,-18.7
17,CCCCCCCC[n+]1cccc(C(=O)N(CC)CC)c1.[Br-],13
18,OC(COc1ccc2ccccc2c1Cl)CN1CCOCC1 (stereo not shown),-24.5
19,CCO[C@H]1OC(C(=O)Nc2ccccc2)=C[C@@H](c2cn(C(C)=O)c3ccccc23)[C@@H]1CCCO,-62.5
20,O=C(Cn1c(=O)c2cccn2c2cccnc21)N1CCN(c2ccc(Cl)cc2)CC1,-47
21,O=C(Cn1c(C(=O)NCCCN2CCOCC2)cc2sccc21)c1ccccc1,-16.5
22,O=C(Cn1nnc2ccccc2c1=O)Nc1cc(C(F)(F)F)ccc1N1CCOCC1,-14.5

row,Structure (SMILES),"hERG current change (%, negative = inhibition) at 10uM [%]"
1,Cc1ccc(C(=O)COC(=O)CNC(=O)C(c2ccccc2)c2ccccc2)cc1[N+](=O)[O-],4.33
2,CSc1nc(N2CCN(Cc3ccc4c(c3)OCO4)CC2)c2ccccc2n1,-16.7
3,CC(NCc1ccco1)C(=O)N1CCc2ccccc2C1.Cl (stereo not shown),14
4,O=C1[C@H]2CC3CCC2(O3)[C@@H]2OCCCN12 (stereo partly shown),4.02
5,COc1ccc(C)cc1Nc1n[n+](-c2ccccc2)c(-c2c(OC)ccc3ccccc23)s1.[Cl-],-53.8
6,CCN(CC(=O)NCc1ccc(Cl)cc1)C(=O)CSc1cc(C)ccc1C,-47.5
7,Cc1[nH]n(-c2ccccc2)c(=O)c1/C=N/n1c(C)nc2ccccc2c1=O,11.8
8,Cc1ccc(Nc2nc(N)nc(CN3CCN(Cc4ccc5c(c4)OCO5)CC3)n2)cc1Cl,-81.2
9,CCCn1c(CCNC(=O)c2cccs2)nc2ccccc21,-36.1
10,O=C(c1ccccc1)N1CCN(c2ccc([N+](=O)[O-])cc2-n2cccc2)CC1,-54.5
11,CN(c1cccc(Cl)c1)S(=O)(=O)c1cccc(C(=O)NN2CCOCC2)c1,-14.1
12,Cn1nc(C(=O)N2CCN(c3ccc(Cl)cc3)CC2)c2c1-c1ccccc1S(=O)(=O)C2,-51.2
13,CC[N+]12CCC(CC1)C(C(O)(c1ccccc1)c1ccccc1)C2.[Br-] (stereo not shown),-5.24
14,CC(C)OCC(O)CN1CCC(Cc2ccccc2)CC1.Cl (stereo not shown),-56.9
15,O=C(c1cccnc1)N1N=C(C2CCCCC2)CC1(O)C(F)(F)F (stereo not shown),-0.742
16,[N-]=[N+]=CC(=O)CNC(=O)[C@@H](Cc1ccccc1)N1C(=O)c2ccccc2C1=O,6.66
17,Cn1cc(/C=N/NC(=O)c2cccc([N+](=O)[O-])c2)c2ccccc21,14.8
18,COC(=O)c1ccccc1OCCN1CCCCCC1.O=C(O)C(=O)O,-46.2
19,CC(C)(C)NC(=O)C(Cc1ccccc1)NS(=O)(=O)c1cccc2nsnc12 (stereo not shown),-1.39
20,COc1ccc(CCN(C)Cc2nc(Cc3ccc(OC)c(OC)c3)no2)cc1OC,0.332
21,CC(=O)c1cccc(N/C=C\c2nnnn2-c2ccc(F)cc2)c1,0.338
22,CC1CN(c2ccc([N+](=O)[O-])cc2C#N)CC(C)O1 (stereo not shown),-48.6

row,Structure (SMILES),"hERG current change (%, negative = inhibition) at 10uM [%]"
1,COc1cccc(C(=O)C2CCCN(CC3=Cc4cc(OC)ccc4OC3)C2)c1 (stereo not shown),-56.6
2,O=C(CNC(=O)c1ccco1)N/N=C/c1cccs1,14.9
3,Cc1ccc2[nH]c(=O)c(CN(CCCN(C)C)C(=O)Nc3ccc(F)cc3)cc2c1,-70.7
4,Brc1cc2c(cc1/C=N/Nc1nc(N3CCCC3)nc(N3CCOCC3)n1)OCO2,-51.3
5,CCn1c(SCC#N)nc2ccccc2c1=O,2.7
6,Cn1c(OCc2cccnc2)nc2c1c(=O)n(Cc1ccc(Cl)cc1)c(=O)n2C,-51.1
7,COc1ccc(C(=O)N/C(=C\c2cn(C)c3ccccc23)C(=O)NCCCn2ccnc2)cc1,26.3
8,Cc1cc(NC(=O)CSc2[nH]c(=O)cc(C(F)(F)F)c2C#N)no1,-2.45
9,CCCOc1ccc(CN(CCO)CCO)cc1C(=O)OC,6.82
10,COCCNC(=O)COc1ccc(Br)cc1Cl,10.4
11,CCN1CCN(c2nc(-c3cccs3)nc3ccccc23)CC1,-70.8
12,COc1ccc(C(=O)c2sc(Nc3ccccc3)nc2N)cc1,18.1
13,O=[N+]([O-])c1ccc(/C=N/Nc2nc(N3CCCCC3)nc(N3CCCCC3)n2)o1,-18.1
14,COCCNC(=O)CN(c1ccc(OC)c(OC)c1)S(=O)(=O)c1ccc(C)cc1,-8.68
15,O=C(O)c1ccc(Nc2nc3c(s2)CCCC3)cc1,-81.3
16,CC(=O)c1ccc(OCC(=O)Nc2c(C)nn(-c3ccccc3)c2C)cc1,-2.73
17,COc1ccc(S(=O)(=O)NCc2cccnc2)cc1C(=O)Nc1ccccc1,-47.9
18,O=C(COc1ccc(/C=N/NC(=O)c2cc3ccccc3o2)cc1Br)Nc1ccccc1,19.3
19,Cc1nc(C)c(-c2ccc(SCc3ccccc3F)nn2)s1,4.94
